From PubChem BioAssay AID485346 (Sanford-Burnham Center for Chemical Genomics, 2010)
Screen size: about 330,000 compounds; about 10,000 (3%) were called active.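 How the source made its calls: active means inhibition of at least 50% at 8 µM in the primary screen; inactive means the rest.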 The sample as a whole holds a higher share of actives than the screen did.

Each molecule was assayed against Protein Mdm4 (Homo sapiens) + E3 ubiquitin-protein ligase Mdm2 (Homo sapiens) (UniProt O15151+Q00987) (assay: disruptors of Mdm2/MdmX RING complex – cell-based, luminescence, split luciferase, SaOS-2, uHTS, primary screen (AID 485346)). Settings: SaOS-2 split-luciferase Mdm2/MdmX complementation, at 8 µM, hits give high values.
Chain of Protein Mdm4 (Homo sapiens) + E3 ubiquitin-protein ligase Mdm2 (Homo sapiens) (O15151 whole entry, looked up): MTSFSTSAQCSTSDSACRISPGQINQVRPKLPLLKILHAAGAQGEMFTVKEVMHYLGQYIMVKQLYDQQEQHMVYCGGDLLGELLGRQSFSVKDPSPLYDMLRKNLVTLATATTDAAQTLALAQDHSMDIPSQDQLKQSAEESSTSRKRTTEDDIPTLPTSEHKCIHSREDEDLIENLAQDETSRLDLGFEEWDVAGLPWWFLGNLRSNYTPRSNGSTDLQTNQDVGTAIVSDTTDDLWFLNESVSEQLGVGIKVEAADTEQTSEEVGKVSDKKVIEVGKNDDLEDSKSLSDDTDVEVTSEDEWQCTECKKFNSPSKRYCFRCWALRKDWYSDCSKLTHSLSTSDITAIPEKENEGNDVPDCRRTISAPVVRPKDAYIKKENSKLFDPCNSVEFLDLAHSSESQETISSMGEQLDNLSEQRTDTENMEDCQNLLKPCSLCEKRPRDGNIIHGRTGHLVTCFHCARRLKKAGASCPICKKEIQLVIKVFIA
Chain of Protein Mdm4 (Homo sapiens) + E3 ubiquitin-protein ligase Mdm2 (Homo sapiens) (Q00987 whole entry, looked up): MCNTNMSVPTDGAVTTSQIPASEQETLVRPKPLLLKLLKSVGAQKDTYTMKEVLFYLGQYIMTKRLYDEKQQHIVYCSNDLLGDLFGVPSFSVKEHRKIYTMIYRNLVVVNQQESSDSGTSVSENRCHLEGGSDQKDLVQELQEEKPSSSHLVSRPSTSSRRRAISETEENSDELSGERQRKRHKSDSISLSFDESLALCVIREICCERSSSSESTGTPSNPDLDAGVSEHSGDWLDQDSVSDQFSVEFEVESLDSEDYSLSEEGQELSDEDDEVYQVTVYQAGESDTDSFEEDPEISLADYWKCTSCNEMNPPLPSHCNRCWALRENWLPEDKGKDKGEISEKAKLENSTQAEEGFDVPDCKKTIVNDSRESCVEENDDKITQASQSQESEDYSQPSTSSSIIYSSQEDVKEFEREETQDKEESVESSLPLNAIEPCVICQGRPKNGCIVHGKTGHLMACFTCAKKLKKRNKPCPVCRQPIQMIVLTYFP
With `C=C(C)C(=O)Nc1cccc(C(C)=O)c1` the inhibition was 20.2% (inactive). `CN1C(=O)/C(=C/c2ccco2)SC1=Nc1cccc(C(=O)O)c1` was tested, and the inhibition was -14.1% (inactive). For `O=C(NCCN1CCOCC1)c1ccc(/C=C2\Sc3ccccc3N(Cc3ccc(F)cc3)C2=O)cc1`, the inhibition was 62.4% (active). For `CCN(CC(=O)NC(C)C)C(=O)c1cc(S(=O)(=O)N2CCCCC2)ccc1N1CCCCC1`, the inhibition was 2.7% (inactive). For `COc1ccc2[nH]c(=O)c(CN(Cc3cccnc3)S(=O)(=O)c3ccccc3F)cc2c1`, the inhibition was 63.9% (active). In the case of `COC(=O)C[n+]1cccc2ccccc21`, the inhibition is reported as 6.08% (inactive). With `CCSC1=NCCN1S(=O)(=O)c1ccc(F)cc1` the inhibition was -0.662% (inactive). `N#CCc1ccc(OC(=O)c2cccnc2)cc1` was tested, and the inhibition was 12.8% (inactive). In the case of `N#CC1(NC(=O)COC(=O)CSc2ccc(F)cc2)CCCCC1`, the inhibition is reported as 6.22% (inactive). For `CC(C(=O)N1CCN(c2ccccc2F)CC1)c1ccc([N+](=O)[O-])cc1` (stereo unspecified), the inhibition was -3.99% (inactive). For `Cc1ccc(C)c(N2CCN(C(=O)CCc3nc(-c4cccc(C(F)(F)F)c4)no3)CC2)c1`, the inhibition was -17.8% (inactive). In the case of `CN(C)c1ccnc2sc3c(=O)n(Cc4ccccc4)cnc3c12`, the inhibition is reported as 59.1% (active). For `CC1=C/C(=N\OS(=O)(=O)c2ccccc2)C=CC1=O`, the inhibition was 89.3% (active). With `Cc1ccc(/C=C/C(=O)OCC(=O)Nc2cccnc2Cl)cc1` the inhibition was 7.79% (inactive). For `COc1ccc(CCn2c(=N)c(C(=O)NCC3CCCO3)cc3c(=O)n4cccc(C)c4nc32)cc1OC` (stereo unspecified), the inhibition was 64.4% (active). For `CCOc1cccc(C(=O)Nc2nnc(-c3cccs3)s2)c1`, the inhibition was -36.4% (inactive). `C=CCN(CC=C)S(=O)(=O)c1ccc(C(=O)Nc2sc3c(c2C(N)=O)CCCCC3)cc1` was tested, and the inhibition was 92.8% (active). In the case of `Cc1ccc(CN2CCN(/N=C/c3cccnc3)CC2)c(C)c1`, the inhibition is reported as -1.63% (inactive). `COc1ccc2c(c1)O/C(=C\c1ccccc1O)C2=O` was tested, and the inhibition was -152% (inactive). With `CCS(=O)(=O)c1ccc2c(c1)N(S(=O)(=O)c1ccccc1)CC(C(=O)O)O2` (stereo unspecified) the inhibition was -32% (inactive). For `C=C(C)C(=O)O[C@H]1C/C(C)=C\C(=O)/C=C(\C)[C@H](O)[C@@H]2OC(=O)C(=C)[C@@H]21`, the inhibition was 95.4% (active). In the case of `Cc1cc(NCc2cccnc2)no1`, the inhibition is reported as 0.68% (inactive). In the case of `COc1ccccc1-c1c(C#N)c(N)nc2c1CCC2`, the inhibition is reported as -4.18% (inactive). In the case of `O=C(NNC(=O)C1C2CCC(C2)C1C(=O)O)c1ccc(Cl)cc1` (stereo unspecified), the inhibition is reported as -14% (inactive). `COCC1CCN(C(=O)C2CCC(=O)N(CC3CCCCC3)C2)CC1` (stereo unspecified) was tested, and the inhibition was -3.42% (inactive). In the case of `CC(=NCC1CCCO1)c1c(O)[nH]c(=O)[nH]c1=O` (stereo unspecified), the inhibition is reported as 60.2% (active). With `CC(C)=CCc1c(O)c(CC=C(C)C)c2occ(-c3ccc(O)cc3)c(=O)c2c1O` the inhibition was 45.8% (inactive). For `O=C(CSc1ncn[nH]1)N/N=C/c1ccc(F)cc1`, the inhibition was 1.12% (inactive). With `CN(c1ccccc1)S(=O)(=O)c1ccc(C(=O)N2CCN(c3ccccc3Cl)CC2)cc1` the inhibition was 28.8% (inactive). With `Cc1ccc2c(Cl)c(C(=O)Nc3nn[nH]n3)sc2c1` the inhibition was 16.7% (inactive). With `COC(=O)c1ccc(Oc2nc(NC(C)C)nc(SC)n2)cc1` the inhibition was 22.5% (inactive). In the case of `COc1ccc(C(=O)NC(=S)NNC(=O)c2c(-c3ccccc3)noc2C)cc1`, the inhibition is reported as 14.7% (inactive). In the case of `CCNC(=O)COC(=O)/C=C/c1c(C)nn(Cc2cccc(OC)c2)c1Cl`, the inhibition is reported as 11.4% (inactive). In the case of `COCCNC(=O)CSc1nc2sccc2c(=O)n1-c1ccccc1`, the inhibition is reported as 6.49% (inactive). For `O=C(Cn1nnc(-c2ccccc2)n1)N/N=C/c1ccc(-c2ccc(Cl)cc2)o1`, the inhibition was 69.4% (active). For `COc1ccccc1CC(=O)Nc1ccc([N+](=O)[O-])cc1OC`, the inhibition was 19.7% (inactive). With `CN(CC1CCCO1)S(=O)(=O)c1ccc(C(=O)Nc2ccc(F)cc2)cc1` (stereo unspecified) the inhibition was 14.6% (inactive). In the case of `CCC1CCCCN1CCCNC(=O)C1CCC(Cn2c(=O)[nH]c3ccccc3c2=O)CC1` (stereo unspecified), the inhibition is reported as -28.9% (inactive). With `O=C(NC(=S)Nc1ccc2oc(=O)ccc2c1)c1ccc(-c2cccc(Cl)c2Cl)o1` the inhibition was 80.7% (active). In the case of `COc1ccc(S(=O)(=O)N2CCCCCC2)cc1NC(=O)Cc1ccc(OC)c(OC)c1`, the inhibition is reported as 7.01% (inactive). `CSCC[C@H](NC(=O)NCc1cccs1)C(=O)O` was tested, and the inhibition was 3.11% (inactive). `O=C(CN1C(=O)C2C3C=CC(C3)C2C1=O)Nc1nc(-c2ccccn2)cs1` (stereo unspecified) was tested, and the inhibition was 33.1% (inactive). In the case of `O=C(Nc1ccc2c(c1)OCCO2)C1CCCC1`, the inhibition is reported as 55% (active). `COc1ccc(N(C(=O)c2snc(C(N)=O)c2N)C(C(=O)NC2CCCC2)c2ccc(C)o2)c(OC)c1` (stereo unspecified) was tested, and the inhibition was 8.7% (inactive). With `CC(=O)N1CCN(C(=O)Nc2cccc(C(F)(F)F)c2)CC1` the inhibition was -7.17% (inactive). In the case of `CCCCCCCCCCOC(=O)C[N+](C)(C)CC1CCCCC1O` (stereo unspecified), the inhibition is reported as 23.5% (inactive). With `NNC(=O)c1ccc(COCC(F)(F)C(F)F)cc1` the inhibition was 6.42% (inactive). In the case of `CCN([C@H](CO)C(C)C)S(=O)(=O)c1ccccc1Br`, the inhibition is reported as 33.9% (inactive). For `CC(=O)Oc1ccc(-c2nc3c(C)cccc3c(=O)o2)cc1`, the inhibition was 15.5% (inactive). For `O=C(NNC(=O)C(O)c1ccccc1)NC1CCCCC1` (stereo unspecified), the inhibition was 16.7% (inactive). In the case of `CCCN(CCC)c1nc2c(C)cccn2c(=O)c1/C=C1/SC(=S)N(Cc2ccco2)C1=O`, the inhibition is reported as 2.98% (inactive). In the case of `Cc1onc(-c2ccc(Cl)cc2)c1-c1ccnn1S(=O)(=O)c1ccc(Cl)cc1`, the inhibition is reported as 16.6% (inactive). For `O=C(NCc1nnc(SCC(=O)N2CCCCCC2)o1)c1ccc(F)cc1`, the inhibition was 10.6% (inactive). In the case of `COc1ccc(/C=C2/SC(=O)N(CCCCCC(=O)Nc3ccccc3C(=O)O)C2=S)cc1`, the inhibition is reported as -4.65% (inactive). For `COc1ccc(N=C2SC(C(=O)Nc3ccc(F)cc3)CC(=O)N2C)cc1` (stereo unspecified), the inhibition was 15% (inactive). With `Cc1cc(NC(=O)CSc2ncc(C(F)(F)F)cc2Cl)no1` the inhibition was 6.3% (inactive). `COc1ccc(NC(=O)[C@H](NC(=O)[C@@H]2Cc3ccccc3CN2)c2ccccc2)cc1` was tested, and the inhibition was -1.06% (inactive). For `CCN1C[C@@H]2[C@@H]3C(=O)N(Cc4ccccc4)C(=O)[C@@H]3[C@](Cc3ccccc3)(C(=O)OC)N2C1=NC1CCCCC1`, the inhibition was 44.3% (inactive). In the case of `O=S(=O)(O)Oc1c[nH]c2ccccc12`, the inhibition is reported as 12.5% (inactive). In the case of `Cc1ccc(-c2cccc([C@H]3[C@@H]4C=CC[C@@H](C)[C@@H]4C(=O)N3Cc3ccccc3)c2)cc1`, the inhibition is reported as 69.8% (active). For `Cn1c(=O)[nH]c(=O)c2c1nc(NCCCn1ccnc1)n2Cc1cccc(Br)c1`, the inhibition was 34.5% (inactive). For `COC(=O)[C@@]1(C)[C@H]2C(=O)N(Cc3ccccc3)C(=O)[C@H]2[C@H]2CN=C(SCC3CC3)N21`, the inhibition was 16.2% (inactive). With `O=C(CNc1ccccc1N1CCCC1=O)Nc1cc(Cl)ccc1-n1cncn1` the inhibition was 0.059% (inactive). With `Cn1cc(S(=O)(=O)N2CCN(c3ccc(F)cc3)CC2)c(=O)n(C)c1=O` the inhibition was 8.49% (inactive). `CC(C)(C)C(=O)NC(NC(=S)Nc1ccc(S(N)(=O)=O)cc1)C(Cl)(Cl)Cl` (stereo unspecified) was tested, and the inhibition was 18.8% (inactive). `N#CC1=C(N)OC2=C(C(=O)CCC2)C1C1CC=CCC1` (stereo unspecified) was tested, and the inhibition was -10% (inactive). For `CCOc1ccc2c(c1)c(=O)c(S(=O)(=O)c1ccc(C)cc1)cn2CC`, the inhibition was 5.7% (inactive). In the case of `O=C(CCl)NNc1nc(-c2ccccc2)c2cc(Cl)ccc2n1`, the inhibition is reported as 19.7% (inactive). For `Cc1cc(C)nc(NC(=O)c2cccc([N+](=O)[O-])c2)c1`, the inhibition was 1.76% (inactive). For `Cc1cccc(Nc2ccccc2C(=O)NCc2ccco2)c1C`, the inhibition was 54.5% (active). For `Cn1nc(-c2ccccc2)c(CSc2cccc(Cl)c2)c1Cl`, the inhibition was 50.5% (active). With `CC1(C)CC(N2CCN(C(c3ccccc3)c3ccccc3)CC2)=CC(=[N+]2CCCCC2)C1` the inhibition was 90.1% (active). `COc1c(N2CCN(C(=S)Nc3ccccc3F)C(C)C2)c(F)cc2c(=O)c(C(=O)O)cn(C3CC3)c12` (stereo unspecified) was tested, and the inhibition was -14.1% (inactive). For `O=C(N/N=C/c1ccc(Cl)cc1)c1nc2ccc([N+](=O)[O-])cc2c(=O)[nH]1`, the inhibition was 6.69% (inactive). For `N=c1n(CCc2ccccc2)c2ccccc2n1Cc1ccccc1F`, the inhibition was 64.2% (active). In the case of `CCS(=O)(=O)c1ccc(C(=O)NC)c(Cl)c1Cl`, the inhibition is reported as 13.4% (inactive). In the case of `c1ccc(CSc2ncnc3c2sc2nc(N4CCOCC4)c4c(c23)CCCC4)cc1`, the inhibition is reported as 2.45% (inactive). `COc1ccc(C2C(C(C)=O)=C(O)C(=O)N2CCc2c[nH]c3ccccc23)cc1` (stereo unspecified) was tested, and the inhibition was -16.3% (inactive). With `CN(C)CCCSc1ccccc1NC(=O)/C=C/c1ccccc1` the inhibition was -28.9% (inactive). For `Cc1ccc(Nc2nc(N)nc(CSc3nnc(C)s3)n2)cc1`, the inhibition was -6.62% (inactive). In the case of `C=CCC[C@@H](Cc1ccc(F)cc1)C(=O)OC[C@H](Cc1c[nH]c2ccccc12)NC(=O)[C@@H](CC=C)CC(=O)N(CCO)Cc1ccccc1`, the inhibition is reported as 87.5% (active). For `COc1cc(NC(=O)c2ccccc2NS(=O)(=O)c2ccc(Cl)s2)cc(OC)c1`, the inhibition was 85.1% (active). With `Nc1cc(N2CCCCCC2)c2nonc2c1[N+](=O)[O-]` the inhibition was 25.5% (inactive). `COc1ccc(NC(=O)c2cc(-c3cc(OC)c(OC)c(OC)c3)nc3ccccc23)c(OC)c1` was tested, and the inhibition was 61.6% (active). In the case of `Cc1ccc(C(=O)NNC(=O)c2cc3cc4ccccc4nc3s2)cc1`, the inhibition is reported as 55.3% (active). `O=S(=O)(Nc1cccc(Oc2ccc(Cl)cc2)n1)c1ccc(F)cc1` was tested, and the inhibition was 14.1% (inactive). With `CCOC(=O)Cn1nnnc1C` the inhibition was 15.3% (inactive). `Cc1ccc(-c2csc(NC3OC(=O)c4ccccc43)n2)cc1` (stereo unspecified) was tested, and the inhibition was 63.6% (active). With `C=C(C)COc1ccc(-c2nc(N)ncc2-c2ccccc2OC)c(O)c1` the inhibition was 17.9% (inactive). With `CCN(CC)CCN(C(=O)c1ccc(S(=O)(=O)N2CCOCC2)cc1)c1nc2cc3c(cc2s1)OCCO3` the inhibition was 4.55% (inactive). `Cc1cccc(OCC(O)Cn2c(N3CCCCC3)nc3c2c(=O)[nH]c(=O)n3C)c1` (stereo unspecified) was tested, and the inhibition was -19.9% (inactive).
